Inconclusive results are not listed. A number with no mark means an inactive call. The source made the active and inactive calls. Calls follow the shape of the dose curve; as a rule, active = well fitted cell-killing curve with a large enough effect; inconclusive = small, poorly fitted or top-dose-only effect, or effect the other way; inactive = flat fitted curve, though single readings scatter.
Assay: Compound cytotoxicity measured by an ATP content assay as a counter-screen for lead compounds in human astrocytoma cell line (SNB-19)
Details: SNB-19 astrocytoma viability, ATP luminescence; series mostly up to 46.1 µM; activity change, negative = cytotoxicity: at the top concentration
Description: National Center for Advancing Translational Sciences [NCATS] Johns Hopkins University School of Medicine Florida State University Assay Overview: Many compounds can cause cytotoxicity at high compound concentrations. […] The compound cytotoxicity may also cause side effects or toxicity in human. Thus, the compound cytotoxicity needs to be measured in each cell type and each compound incubation time - same as these in the compound screening assay. The compound cytotoxicity can be measured by cell viability assays such as the ATP content assay. We use an ATP content assay kit for cell viability measurement. It measures ATP content (level) in human astrocytoma cell line (SNB-19) using a luminescence readout that is proportional to viable cell numbers. Decrease in the luminescence signal after the compound treatment indicates reduced cell viability and cell death caused by compound treatment.
Assay Protocol Summary: The medium for SNB-19 cells is composed of RPMI 1640 (ATCC, Cat.# 30-2001), 10% fetal bovine serum (FBS) (GE healthcare Life Sciences, Cat.# SH30071.03), and 1% Pen/Strep (Gibco, Cat.# 15140-122). The ATP content assay kit (PerkinElmer, Cat.# 6016731) was used to determine cell viability. The reagent was reconstituted and prepared as described by the manufacturer. Cells were seeded in 384- or 1536-well assay plates and cultured at 37 C with 5% CO2 for 16 to 20 hours. The typical cell seeding density in the 1536-well plate assay is 250 cells/well in 3ul medium for SNB-19 cells in tissue culture treated plates. Compounds were added to cells and incubated for a specific time such as 6, 24, or 72 hours before addition of the reagent mixture of the ATP content assay kit at 1:1 ratio. After incubation at room temperature for 10 minutes, the luminescence intensity in assay plates was measured using a ViewLux plate reader (PerkinElmer). […] The percentage inhibitions of the decreased cell viability by small molecules were then calculated that indicate compound cytotoxicity.

Row | Structure (SMILES) | activity change, negative = cytotoxicity | Potency
1 | CC(C(=O)O)c1ccc(C(=O)c2cccs2)cc1 (stereo not given) | 12.4% | –
2 | Cc1nc(N)sc1-c1ccnc(Nc2ccc(N3CCOCC3)cc2)n1 | 8.47% | –
3 | O=C(O)c1cccc(-c2noc(-c3ccccc3F)n2)c1 | – | 5.48 µM (active)
4 | Nc1ncnc2c1ncn2[C@@H]1O[C@@H](CO)[C@H](O)[C@H]1O | -8.91% [at 23.8 µM] | –
5 | Oc1ccc(/C=C/c2cc(O)cc(O)c2)cc1 | – | 24.5 µM (active)
6 | Cc1oncc1C(=O)Nc1ccc(C(F)(F)F)cc1 | 9.65% | –
7 | O=c1oc2cc(O)ccc2s1 | -3.49% | –
8 | CNC1[C@H](O)C(O[C@@H]2C(O)C(O[C@H]3O[C@H]([C@@H](C)NC)CC[C@H]3N)[C@@H](N)C[C@H]2N)OC[C@]1(C)O (stereo not given in full) | 27.5% | –
9 | Cc1cc(O)c2c(c1)C(=O)c1cc(O)cc(O)c1C2=O | -13% | –
10 | CC(O)=C(C#N)C(=O)Nc1ccc(C(F)(F)F)cc1 | – | 8.69 µM (active)
11 | COc1ccc(C=CC(=O)Nc2ccccc2C(=O)O)cc1OC | -17.9% | –
12 | O=C(Nc1cc2cc[nH]c2cn1)c1ccccc1 | – | 0.388 µM (active)
13 | CN(C)c1ccc2cc(C(=O)N[C@@H](CCCN=C(N)CCl)C(=O)NCc3ccccc3)ccc2c1 | 4.93% | –
14 | C[C@@H](N)c1ccc(C(=O)Nc2ccnc3[nH]ccc23)cc1 | 10.8% | –
15 | CN1CCN(c2cc3c(nn2)Oc2ccccc2N3C)CC1 | 14.2% [at 23.8 µM] | –
16 | COc1ccc(CC2=NN3C([C@@H](CCc4ccccc4)[C@@H](C)O)=NC(C)C3C(=O)N2)cc1OC (stereo not given in full) | 10.1% | –
17 | CC(=O)Oc1cccc2c1C(=O)c1c(OC(C)=O)cc(C(=O)O)cc1C2=O | -12.9% | –
18 | O=c1c(-c2ccc(O)cc2)coc2cc(OC3O[C@H](CO)[C@H](O)[C@H](O)[C@H]3O)cc(O)c12 (stereo not given in full) | -18.9% | –
19 | O=C(Nc1ncc([N+](=O)[O-])s1)c1cccs1 | -14.7% | –
20 | CC1(C)Cc2c(sc(NC(=S)NC(=O)c3ccccc3)c2C(=O)O)CO1 | 10.2% | –

Row | Structure (SMILES) | activity change, negative = cytotoxicity | Potency
21 | O=C1c2ccccc2-[n+]2ccc3c([nH]c4ccccc43)c21 | – | 4.35 µM (active)
22 | CC(C(=O)O)c1ccc2c(c1)[nH]c1ccc(Cl)cc12 (stereo not given) | 13.1% | –
23 | Cc1cccc(/C=C/c2ccccc2)n1 | -22.7% | –
24 | COc1cc(NC(C)CCCN)c2ncccc2c1 (stereo not given) | 7.08% | –
25 | COc1ccnc2c1CCCCC2S(=O)c1nc2ccccc2[nH]1 (stereo not given) | -9.48% | –
26 | C[C@@H]1CCN(C(=O)CC#N)C[C@H]1N(C)c1ncnc2[nH]ccc12 | 14.7% | –
27 | C=CCCCCCCCCC(=O)O | -4.48% | –
28 | CCN1/C(=C/C=C/c2sc3ccccc3[n+]2CC)Sc2ccccc21 | -29.8% [at 23.8 µM] | –
29 | CCCCCNC(=O)N1CCC(CN(Cc2ccc(Cl)cc2)Cc2ccc([N+](=O)[O-])s2)C1 (stereo not given) | 15.7% | –
30 | O=C(Nc1ccc(C(=O)O)c(O)c1)c1ccccc1 | 4.12% | –
31 | COc1cc2nc(N3CCN(C(=O)C4CCCO4)CC3)nc(N)c2cc1OC (stereo not given) | 7.25% | –
32 | Cc1csc(NC(=O)c2sc3nc4c(c(C(F)(F)F)c3c2N)CCC4)n1 | – | 4.35 µM (active)
33 | N#C/C(=C\c1ccc(O)c(O)c1)C(=O)Nc1ccccc1 | 9.03% | –
34 | COc1ccc(-c2cc(=O)c3c(O)cc(O)cc3o2)cc1O | 25.9% | –
35 | O=C(c1ccccc1)c1ccc2n1CCC2C(=O)O (stereo not given) | 0.488% | –
36 | COCCn1c2c([n+](Cc3cnccn3)c1C)C(=O)c1ccccc1C2=O | – | 0.0155 µM (active)
37 | O=S(=O)(O)CCSSCCS(=O)(=O)O | -11.8% | –
38 | O=C(/C=C/c1ccccc1)NCCO | 9.32% | –
39 | CO[C@H]1C(=O)[C@]2(C)[C@@H](OC)C[C@H]3OC[C@@]3(OC(C)=O)[C@H]2[C@H](OC(=O)c2ccccc2)[C@]2(O)C[C@H](OC(=O)[C@H](O)[C@@H](NC(=O)OC(C)(C)C)c3ccccc3)C(C)=C1C2(C)C | 8.56% | –
40 | Cc1[nH]c(C=C2C(=O)Nc3ccccc32)c(C)c1CCC(=O)O | 3.28% | –

Reference: PubChem BioAssay AID1224862 (National Center for Advancing Translational Sciences (NCATS), 2016)
